Pf Dd2 growth – qHTS Primary assay for Inhibitors of Plasmodium falciparum Dd2 growth in vitro; P. falciparum Dd2 growth, SYBR Green, 72 h; actives 4.3% (n = 120,000); AID 1347417, 2020; Potency, µM (highest dose often 28.9 µM), hits mostly inhibitors; active = well fitted inhibition curve with a large enough effect; also: nearly all actives have a fitted effect of over 65% in size
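Infected erythrocytes (Dd2, 0.3% parasitemia, 2.5% hematocrit final) are added to compound in RPMI-1640/Albumax II medium, grown 72 h at 37C in low oxygen, then lysed with saponin/Triton-X containing SYBR Green and read by fluorescence.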
Hits are given with their value; [ ] = another dose, or the depositor's remark. Shown is part of a subset that was picked to be rich in hits.

`COc1ccc(-c2ccc3nnc(CNC(=O)c4sccc4C)n3n2)cc1` gave Pf Dd2 growth inactive.
COc1ccc(-c2nc(-c3ccccc3)c(-c3ccccc3)[nH]2)cc1Br was read as Pf Dd2 growth inactive.
CN(C)C(=O)N1CCC2(CC1)CN(C(=O)CCc1c[nH]c3ccccc13)Cc1ccccc1O2 was read as Pf Dd2 growth 5µM.
`CN1C(=O)c2ccccc2Sc2ccc(NC(=O)Nc3ccccc3F)cc21` gave Pf Dd2 growth inactive.
COc1ccccc1N1CCN(C(=O)C[C@@H]2O[C@H](CNC(=O)c3cccc(F)c3)[C@@H](O)[C@H]2O)CC1 was read as Pf Dd2 growth inactive.
Screening C[C@@H](NCc1ccc(F)cc1)c1onc(-c2ccc(Cl)cc2)c1C(=O)O returned Pf Dd2 growth inactive.
`COCC1CN(C2CCC2)CC12CCN(C(=O)c1ccco1)CC2` (stereo not given) gave Pf Dd2 growth inactive.
Screening COc1cccc(N2CCN(c3ncnc4onc(-c5ccc(Cl)cc5)c34)CC2)c1 returned Pf Dd2 growth inactive.
`Cc1cc(NC(=O)N2CCC(n3cnnc3C3CC3)C2)ccc1Br` (stereo not given) gave Pf Dd2 growth inactive.
O=C(CCC1CCCC1)N1CCC2(CC1)CC(N(C(=O)c1ccccc1)C1CC1)CCO2 (stereo not given) was read as Pf Dd2 growth inactive.
Screening COc1ccc(-c2noc(-c3cccn3CC(=O)NCCc3ccccc3)n2)cc1F returned Pf Dd2 growth 0.25µM.
For O=C(COc1ccccc1)Nc1sc2c(c1C(=O)Nc1ccccc1Cl)CCCCC2 the results were Pf Dd2 growth inactive.
COc1ccccc1CNC(=O)c1cnn(-c2ccc(F)cc2F)c1C1CCN(C(=O)OC(C)(C)C)CC1 was read as Pf Dd2 growth 10µM.
Screening O=C(c1ccncn1)N1CC(F)(F)C[C@H]1c1nc(C2CC2)no1 returned Pf Dd2 growth inactive.
Screening CCOc1ccccc1NC(=O)N1CCCC(Cc2ncc(C)n2C(C)C)C1 (stereo not given) returned Pf Dd2 growth 1.8µM.
For CC(C)(C)CN1CCOC[C@H]1c1ncc(-c2ccccc2)[nH]1 the results were Pf Dd2 growth inactive.
Screening Cc1c(CN(C)Cc2cccc(C(=O)Nc3ccc(C#N)cc3)c2)cnn1C returned Pf Dd2 growth inactive.
For Cn1cc(CN2CCNc3cc(-c4ccccc4)ncc3C2)cn1 the results were Pf Dd2 growth inactive.
For O=C(NC1CCc2n[nH]c(=O)n2CC1)c1ccsc1 (stereo not given) the results were Pf Dd2 growth inactive.
Screening O=C(NC(C(=O)NCc1ccco1)C1CCN(C(=O)C2CC2)CC1)c1ccccc1 (stereo not given) returned Pf Dd2 growth inactive.
COc1cccc(-c2cc(C3CCN(C(=O)Nc4ccc(F)cc4)CC3)[nH]n2)c1 was read as Pf Dd2 growth 5.6µM.
For Cc1ccc(Nc2c(-c3ccsc3)nc3cccc(C)n23)cc1 the results were Pf Dd2 growth inactive.
CCCSC1=NC2(CCN(C(=O)NC3CCCCC3)CC2)N=C1c1ccc(Cl)cc1 was read as Pf Dd2 growth inactive.
O=C1Nc2ccccc2CC12CCN(Cc1cccnc1)C2 (stereo not given) was read as Pf Dd2 growth inactive.
`COc1ccccc1NC(=O)Cn1c(=O)c(-c2noc(C)n2)c2n(c1=O)CCCCC2` gave Pf Dd2 growth inactive.
`C[C@@H](O)CNc1nccc(C2(c3ccccc3Cl)CCNCC2)n1` gave Pf Dd2 growth inactive.
For COc1ccc(Cn2c(C3CCN(C(=O)Cc4cccc(C)c4)CC3)n[nH]c2=O)cc1 the results were Pf Dd2 growth inactive.
For O=S(=O)(c1ccccc1C(F)(F)F)N1CCC2(CCCNC2)C1 (stereo not given) the results were Pf Dd2 growth 7.94µM.
For CCc1noc(CN2CCOc3c(O)cc(-c4ccccc4C)cc3C2)n1 the results were Pf Dd2 growth inactive.
For CCOC(=O)C1CCN(S(=O)(=O)c2cc3c4c(c2)CC(=O)N4CCC3)CC1 the results were Pf Dd2 growth 10µM.
`COc1cccc(CN2CCc3nc(C(=O)Nc4cccnc4)oc3CC2)c1` gave Pf Dd2 growth inactive.
`COc1cc(OC)c(NC(=O)c2cnn(-c3cccc(Cl)c3C)c2C2CCN(C(=O)OC(C)(C)C)CC2)cc1Cl` gave Pf Dd2 growth 3.5µM.
CC(C)NC(=O)N[C@H]1CCN2C(=O)c3cc(-c4ccc5c(c4)OCO5)ccc3NC(=O)[C@@H]2C1 was read as Pf Dd2 growth inactive.
`O=C(NC1CCN(c2cc(-c3ccccc3)[nH]n2)C1)c1ccc(F)c(Cl)c1` (stereo not given) gave Pf Dd2 growth inactive.
Cn1ccnc1C(=O)N1CCC(N2C(=O)C(OCC3CC3)C23CCOCC3)CC1 (stereo not given) was read as Pf Dd2 growth inactive.
CC(=O)N[C@H]1CC[C@]2(C)CC[C@@H](C(C)C(=O)NC3CCCC3)[C@H](O)[C@H]2[C@@H]1C (stereo not given in full) was read as Pf Dd2 growth inactive.
`CC1=C[C@@H](CN2CCN(C)CC2)[C@H](C(C)C)C[C@H]1Cc1nnc(C)o1` gave Pf Dd2 growth inactive.
`COc1ccccc1C(=O)N1CCC(N2CCCOC2=O)CC1` gave Pf Dd2 growth inactive.
`Cc1ccc(CN2CCCN(S(C)(=O)=O)C(c3ccccc3)CC(=O)NCC2)o1` (stereo not given) gave Pf Dd2 growth inactive.
`CN1CCN(Cc2nc(C3(O)CCN(Cc4ccccc4)CC3)cs2)CC1` gave Pf Dd2 growth inactive.
`COc1ccc(N2CCN(S(=O)(=O)c3ccc(-c4ccno4)cc3OC)CC2)cc1` gave Pf Dd2 growth inactive.
CN(C)c1ccc(C(CNC(=O)COc2ccccc2)N2CCOCC2)cc1 (stereo not given) was read as Pf Dd2 growth inactive.
Screening COc1cccc(C(=O)NCC2(COc3ccccc3)C[C@@H](O)[C@@H](O)C2)c1 (stereo not given in full) returned Pf Dd2 growth inactive.
Screening CCCNC(=O)N1CCCC(c2nn[nH]n2)C1 (stereo not given) returned Pf Dd2 growth inactive.
CNC(=O)CCn1ncc2cc(OC3CCc4cccc(-c5c(C)noc5C)c43)ccc21 (stereo not given) was read as Pf Dd2 growth inactive.
`O=C(NCCN1CCOCC1)c1ccc(-c2ccc(N3CCCCCC3)nc2)cc1` gave Pf Dd2 growth inactive.
Screening O=C(Cc1cccnc1)NCC(=O)N1CCCCCCNC(=O)CC1c1ccccc1 (stereo not given) returned Pf Dd2 growth inactive.
For COc1ccc(-c2nc3c(c(-c4ccccc4)n2)CN(C(=O)c2ccccc2Cl)CC3)cc1 the results were Pf Dd2 growth 10µM.
Screening CS(=O)(=O)CCNC(=O)C1CCCN(C2CCN(Cc3cccnc3)CC2)C1 (stereo not given) returned Pf Dd2 growth inactive.
Screening Cc1ccc(/C=C/c2nc3ccccc3[nH]2)cc1 returned Pf Dd2 growth 10µM.
For Cc1ccc(NC(=O)Cn2cccc2-c2nc(-c3ccc(F)cc3)no2)cc1F the results were Pf Dd2 growth inactive.
Screening O=C(C1CC1)N1CCn2c(nnc2[C@@H]2C[C@@H](O)CN2Cc2ccccc2)C1 returned Pf Dd2 growth inactive.
`CC1CCCCN1Cc1nc2c(c(=O)n(C)c(=O)n2C)n1Cc1ccc(Br)cc1` (stereo not given) gave Pf Dd2 growth inactive.
`N[C@H]1CN(C(=O)c2ccccc2Oc2ccccc2)C[C@@H]1C1CC1` gave Pf Dd2 growth 6.3µM.
For Cc1cc(-c2cnc(Nc3ccc(F)cc3)c3c2CCO3)ccn1 the results were Pf Dd2 growth inactive.
O=C(c1ccc(F)cc1)N1CCc2nc(-c3ccc(Cl)cc3)nc(-c3ccccc3)c2C1 was read as Pf Dd2 growth inactive.
For CC1(NC(=O)C2CC2)CN(Cc2nc(-c3cccc(F)c3)cs2)C1 the results were Pf Dd2 growth inactive.

Screens as filed in PubChem BioAssay.
